Data reported in PubChem BioAssay (NCI).
The panel holds about 83,000 compounds, 20% with a hit somewhere; the sample as a whole holds those more often.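 For each line, cells grew in 96-well plates with the test compound present at a single concentration for 48 hours.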 Unmarked numbers belong to inactive results. The source made the active and inactive calls. The calls were made as follows: active = growth percent below 10; inactive = the rest.

What was measured:
Assay in all cases: NCI-60 one-dose screen, 48 h (100 = growth as untreated, 0 = no growth, -100 = all killed)
Details in all cases: 10 µM unless noted
[1] = system: RPMI-8226 leukemia
[2] = system: OVCAR-8 ovarian
[3] = system: OVCAR-5 ovarian
[4] = system: OVCAR-4 ovarian
[5] = system: SK-OV-3 ovarian
[6] = system: IGROV1 ovarian
[7] = system: OVCAR-3 ovarian
[8] = system: HS 578T breast
[9] = system: NCI/ADR-RES ovarian
[10] = system: T-47D breast
[11] = system: BT-549 breast
[12] = system: MDA-MB-435 melanoma
[13] = system: SW-620 colon
[14] = system: MCF7 breast
[15] = system: HCT-116 colon
[16] = system: HCC-2998 colon
[17] = system: KM12 colon

Row | SMILES | growth [1] | growth [2] | growth [3] | growth [4] | growth [5] | growth [6] | growth [7] | growth [8] | growth [9] | growth [10] | growth [11] | growth [12] | growth [13] | growth [14] | growth [15] | growth [16] | growth [17]
1 | COc1ccc(Cn2cc3c(c2-c2ccccc2)CCc2cnoc2-3)cc1 | -25.3% (active) | 19.9% | 26% | 54.7% | 21.9% | 21.7% | -11.5% (active) | 9.15% (active) | 4.47% (active) | 64.7% | 45.3% | 3.43% (active) | 18.3% | 14.6% | 0.167% (active) | 12.5% | 0.62% (active)
2 | O=C(CN1CCN(c2cc3c(cc2F)c(=O)c(C(=O)O)cn3C2CC2)CC1)N/N=C/c1ccco1 | 101% | 98.2% | 85.1% | 105% | 88.8% | 101% | 107% | 95.5% | 103% | 86.8% | 95.2% | 102% | 99.6% | 87.1% | 97.1% | 107% | 102%
3 | CCN(CC)CCN1C(=O)c2cccc3c(/C=C/CN4C(=O)c5cccc6cccc(c56)C4=O)ccc(c23)C1=O | 26.5% | 92.1% | 94.4% | 102% | 112% | 90.1% | 108% | 84.8% | 99.8% | 94.8% | 89.8% | 103% | 90.4% | 4.8% (active) | 95.5% | 105% | 63.6%
4 | Cc1nc2sc(C(=O)Nc3cccc(Br)c3C)c(N)c2cc1C(O)c1ccccc1 (stereo not drawn) | 2.82% (active) | 12.2% | 32.3% | 47.1% | 11.4% | 15.5% | -2.75% (active) | 12.3% | 4.66% (active) | 25.3% | 28.2% | 3.98% (active) | 20.4% | 10.9% | 6.83% (active) | 11.3% | 5.99% (active)
5 | O=C(Nc1cnc(Nc2ccc(N3CCOCC3)nc2)nc1Oc1ccc(C(F)(F)F)cc1)c1ccncc1 | 100% | 86.6% | 92.9% | 80.3% | 101% | – | 85% | 81.6% | 86% | 72.9% | 75.8% | 91.3% | 97.5% | 77.3% | 61.9% | 110% | 91%
6 | CCOC(=O)c1[nH]c2c(c1C)-c1[nH]c(=O)c(S(=O)(=O)c3ccccc3)cc1SC2 | 33.3% [100 µM] | 25.3% [100 µM] | 89.6% [100 µM] | 5.79% [100 µM] (active) | 59.8% [100 µM] | 48.7% [100 µM] | -15.1% [100 µM] (active) | 28.1% [100 µM] | 59.7% [100 µM] | 1.66% [100 µM] (active) | 32.7% [100 µM] | 24.2% [100 µM] | 49.1% [100 µM] | 28.2% [100 µM] | 24.9% [100 µM] | 75.1% [100 µM] | 28.1% [100 µM]
7 | CCN1CCN(CCNc2nccc(-c3c(-c4ccc(F)c(OC)c4)nc4sccn34)n2)S1(=O)=O | 68.7% | 77.2% | 114% | 92% | 87.5% | 74.4% | 85.5% | 77.7% | 103% | 87.3% | 93.2% | 26.6% | 87.4% | 50% | 44.5% | 89% | 74.2%
8 | COc1cccc(-c2cc(-c3cccc(Cl)c3)c(C#N)c(=O)[nH]2)c1 | 64.3% | 89.6% | 96.7% | 73% | 81% | 71.8% | 51% | 49.3% | 69.2% | 80.1% | 53.5% | 4.96% (active) | 49.3% | 55.5% | 73.9% | 98.7% | 57.5%
9 | Cc1nnc(-c2ccc3c(c2)nc(/C=C/c2ccccc2)n3C2CCCCC2)o1 | 44.3% | 80.2% | 125% | 82.3% | 64.8% | 77.1% | 75.4% | 90.3% | 85.2% | 52% | 81% | 83.8% | 111% | 77.1% | – | 87.7% | 85.1%
10 | CCN1C(=O)N(CC)C2C1NC(=S)N2/N=C/c1ccc(OC)cc1 (stereo not drawn) | 85.4% | 70.4% | 82.7% | 81% | 57% | 44.9% | 17.1% | 47.5% | 57.4% | 49.8% | 59.4% | -13.7% (active) | 25.6% | 22.5% | 24.7% | 67.8% | 31.2%
11 | Nc1ccc(-c2csc(-n3[nH]c(=O)ccc3=O)n2)cc1 | 97.3% | 101% | 108% | 101% | 112% | 99% | 113% | 100% | 94.4% | 98.5% | 92% | 103% | 104% | 86.6% | 94% | 112% | 104%
12 | Cc1ccc2nc(-c3ccc(C(=O)NNC(=S)Nc4ccccc4)cc3)[nH]c2c1 | 85.1% | 95.7% | 98.3% | 88.2% | 98.3% | 86.4% | 95% | 111% | 100% | 86.3% | 90.6% | 97.8% | 108% | 79.5% | – | 103% | 94.8%
13 | CN1CCN(Cc2ccc(NC(=O)c3cncc(C#Cc4cnc(N)c5ncccc45)c3)cc2C(F)(F)F)CC1 | 19.5% | -29% (active) | -26.5% (active) | -21.9% (active) | 2.59% (active) | -50.8% (active) | 15.3% | -30.3% (active) | -55.3% (active) | 35.9% | 34.1% | -64.7% (active) | -16.9% (active) | -74.2% (active) | -63.8% (active) | 16.3% | 5.04% (active)
14 | Cc1cn(-c2cc(NC(=O)c3cncc(C#Cc4c(N)ncc5ccc(F)cc45)c3)cc(C(F)(F)F)c2)cn1 | 55.1% | – | 46.2% | 79.6% | 87.6% | 32.9% | 84.5% | 54.6% | 79.1% | 65.8% | 86.4% | 36.6% | 33.3% | 31.5% | – | 77.4% | 14.1%
15 | N[C@H]1CCC[C@@H]1NCCCCN1C(=O)c2cccc3cc([N+](=O)[O-])cc(c23)C1=O | 58.3% | 37.1% | 73.6% | 44.5% | 42.1% | 34.5% | 53% | 65.4% | 77% | 57.5% | 68.3% | 53.2% | 26.7% | 19.7% | 9.25% (active) | 51.9% | 36.6%
16 | CCOC(=O)C(Cc1ccc(OC)cc1)C(=O)OCC | 0.799% (active) | 26.4% | 72% | 56.4% | 50% | 28.1% | 2.41% (active) | 6.32% (active) | 17.9% | 20.7% | -9.62% (active) | 14.7% | 35.1% | 17.1% | 17.8% | 55.5% | 7.78% (active)
17 | C=C(c1ccc(OC)c(/C=C/C(=O)c2ccc3c(c2)OCO3)c1)c1cc(OC)c(OC)c(OC)c1 | 11.7% | 6.09% (active) | 36.6% | 38.9% | 27.4% | 35.2% | 1.16% (active) | 40.8% | 5.57% (active) | 8.67% (active) | 12.7% | 23.2% | 5.67% (active) | 16.1% | 2.56% (active) | 9.86% (active) | 4.46% (active)
18 | COc1cc(-c2nc3cc(Cl)c(Cl)cc3[nH]2)ccc1OCC(=O)N=Nc1c(O)[nH]c2ccc(Cl)cc12 | 10.4% | 2.5% (active) | 26.8% | 12.2% | -5.3% (active) | -0.308% (active) | -94.3% (active) | -14% (active) | 88.2% | -4.31% (active) | 12% | -57.7% (active) | -14.2% (active) | 1.63% (active) | -16.2% (active) | – | 9.24% (active)
19 | CN1CCN(c2ccc3nc4c(nc3c2C(F)(F)F)C(=O)c2ncccc2C4=O)CC1 | 27.6% | – | -90.4% (active) | -91.1% (active) | 29.7% | -32.6% (active) | -27.9% (active) | -16% (active) | – | -28.4% (active) | -97% (active) | -91.8% (active) | 4.71% (active) | -57% (active) | 0.984% (active) | -26.9% (active) | 13%
20 | Cc1cccc(N2CCC(=O)NC2=S)c1 | 117% | 99.9% | 105% | 107% | 107% | 103% | 110% | 107% | 105% | 105% | 104% | 106% | 103% | 97.1% | 93.2% | 95.4% | 107%
21 | C[C@H](C(=O)N(CCc1ccc(Cl)c(Cl)c1)Cc1cncs1)[C@@H]1CC[C@H](C[C@H](C)n2cc(CN3CCC(c4ccc(Cl)cc4)CC3)nn2)O1 | 91.7% | 91% | 97% | 92.6% | 103% | 101% | 105% | 98.7% | 105% | 86.6% | 95.1% | 98.3% | 97.5% | 85.8% | – | 112% | 105%
